Results with a measured potency or affinity are listed apart. The source made the active and inactive calls.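 Rule for the calls: active = signal drop with fitted half-maximal dose at most twice the top valid dose, active in every repeat; inconclusive = repeats disagree, or flat partial inhibition, or poor fit; inactive = inactive in every repeat, including opposite effects.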

In this assay the target is Caspase-3 (Homo sapiens) (UniProt P42574). As to the kind of experiment: human caspase-3 protease activity blockade – biochemical, fluorescence, cherry-picked samples, selectivity assay for caspase-6 allosteric inhibitor project, dose response (AID 743291). The note with it: Recombinant caspase-3, Z-DEVD-R110 cleavage fluorescence; series mostly up to 35 µM.
Chain of Caspase-3 (Homo sapiens) (P42574 whole entry, looked up): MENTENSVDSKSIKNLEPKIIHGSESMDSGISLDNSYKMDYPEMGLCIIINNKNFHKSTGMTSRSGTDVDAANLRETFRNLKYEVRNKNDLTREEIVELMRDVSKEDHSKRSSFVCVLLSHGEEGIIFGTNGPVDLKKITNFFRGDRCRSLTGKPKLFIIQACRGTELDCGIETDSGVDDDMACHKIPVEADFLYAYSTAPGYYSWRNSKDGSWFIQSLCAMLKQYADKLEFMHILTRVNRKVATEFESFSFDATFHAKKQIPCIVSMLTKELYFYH
Consider `CO[C@H]1CN(C)C(=O)c2cc(NC(C)=O)ccc2OC[C@@H](C)N(C(=O)CC2CC2)C[C@H]1C`, for which the outcome was inactive. Consider `Oc1cc(O)cc(C=Cc2ccc(O)c(O)c2)c1`, for which the result was inactive. Take `CCCc1nc2c(=O)n(C)c(=O)nc-2n(C)n1`: the result was inactive. Turning to `Oc1cc(NCCN2CCOCC2)cc2cccnc12`, the outcome was inactive. On to `O=S(=O)(O)c1cc(O)c2cc(Nc3ccccc3)ccc2c1`, for which the result was inactive. `Cc1ccc(NC(=O)CN(C)C(=O)c2cccc(-n3cccc3)c2)cc1`: the outcome was inactive. As to `CC(CNc1ccccc1O)C(=O)O` (stereo not drawn), the result was inactive. Consider `Cc1ccc(S(=O)c2ccc([N+](=O)[O-])c3nonc23)cc1` (stereo not drawn), for which the outcome was inactive. `Nc1cc2c(cc1Br)[nH]c(=O)c1ccccc12`: the result was inactive.

For the compound `CN(CC(=O)Nc1ccccc1Cl)C(=O)COC(=O)c1ccc([N+](=O)[O-])s1`, the result was inactive. In the case of `COCCN(C(=O)COC(=O)c1cc2c(s1)CCC2)c1c(N)n(Cc2ccccc2)c(=O)[nH]c1=O`, the outcome was inactive. In the case of `COc1cc(NC(C)CCCN)c2ncccc2c1` (stereo not drawn), the result was inactive. As for `CCOC(=O)[C@H](Cc1c[nH]c2ccccc12)NC(=O)CN=[N+]=[N-]`, the result was inactive. For `O=C(Nc1ccc(S(=O)(=O)Nc2cnc3ccccc3n2)cc1)c1ccc(Cl)c([N+](=O)[O-])c1`, the outcome was inactive. Turning to `CN(C)CCCNc1cc(O)c2ncccc2c1`, the result was inactive.

Turning to `CCCCNC(=O)c1nc(C2CCNCC2)oc1-c1cccc(C(F)(F)F)c1`, the result was inactive. Turning to `O=c1ccc2c(-c3ccccc3S(=O)(=O)O)c3ccc(O)c(O)c3oc-2c1O`, the outcome was inactive. In the case of `COc1ccc([N+](=O)[O-])cc1NC(=O)CCS(=O)(=O)c1ccc(Br)cc1` it was “inactive”; in that of `O=C(COC(=O)c1ccc([N+](=O)[O-])s1)Nc1ccccc1`, “inactive”. For `Cc1ccc(C)c(NC(=O)CN(C)C(=O)c2cccc(-n3cccc3)c2)c1`, the result was inactive. With `Cc1cc(C=O)c(C)n1-c1cc(C(=O)O)cc(C(=O)O)c1` the entry was “inactive”; with `O=C(COC(=O)c1ccc([N+](=O)[O-])s1)Nc1ccc(F)cc1`, “inactive”; with `COc1ccc(C(=O)OCC(=O)Nc2ncc([N+](=O)[O-])s2)cc1OC`, “inactive”.

For the compound `O=C(O)Cc1ccc(-n2cccc2)cc1`, the outcome was inactive.

Regarding `CCOC(=O)c1sc2nc(OCCN3CCOCC3)cc(C)c2c1N`, the outcome was inactive. With `O=C(O)CC(CCc1ccccc1)OC1OC(CO)C(O)C(O)C1O` (stereo not drawn), the outcome was inactive. As to `O=P(c1ccccc1)(c1ccccc1)c1cc(S(=O)(=O)O)ccc1O`, the outcome was inactive.

`CN(CC(=O)Nc1c(Cl)cccc1Cl)C(=O)c1cccc(-n2cccc2)c1`: the outcome was inactive. In the case of `Cc1c(NC(=O)C(C)OC(=O)c2ccc([N+](=O)[O-])s2)c(=O)n(-c2ccccc2)n1C` (stereo not drawn), the outcome was inactive. Turning to `CCCN(C(=O)c1cccc(-n2cccc2)c1)c1c(N)n(Cc2ccccc2)c(=O)[nH]c1=O`, the result was inactive. In the case of `O=C(O)C1CCCCC1C(=O)Nc1cccc(Br)c1` (stereo not drawn), the outcome was inactive. For the compound `[O-][n+]1onc2c1CCc1c-2nn(-c2ccccc2Cl)[n+]1[O-]`, the result was inactive.

Take `Nc1cc(S(=O)(=O)O)cc([N+](=O)[O-])c1O`: the outcome was inactive.

Turning to `COc1ccc(S(=O)(=O)Nc2cc(Sc3ncn[nH]3)c(O)c3ccccc23)cc1`, the result was inactive. For `Oc1cc2c(cc1O)[C@H]1c3ccc(O)c(O)c3OC[C@@]1(O)C2`, the outcome was inactive. Take `COc1ccc(NC(=O)CN(C)C(=O)c2cccc(-n3cccc3)c2)cc1`: the result was inactive. With `Cc1c(CCC(=O)O)c(=O)oc2c(C)c(OCc3ccccc3Cl)ccc12` the entry was “inactive”; with `CNS(=O)(=O)c1cccc(C(=O)OCC(=O)N2c3ccccc3NC(=O)C2(C)C)c1`, “inactive”.

The record behind these values is PubChem BioAssay AID743291 (Broad Institute, 2014).
